According to article PMC11024108:

Key:
Cell adhesion molecule 3 = Cell adhesion molecule 3 (UniProt Q99N28); experiment: cross-link between two proteins; cross-linking mass spectrometry
[1] = biological target: Cell cycle control protein 50A (UniProt Q8VEK0); experiment: as above
Clathrin heavy chain 1 = Clathrin heavy chain 1 (UniProt Q68FD5); experiment: as above
Clathrin light chain B = Clathrin light chain B (UniProt Q6IRU5); experiment: as above
Cofilin-1 = Cofilin-1 (UniProt P23528); experiment: as above
[2] = biological target: Complement C1q subcomponent subunit C (UniProt Q02105); experiment: as above
Cytochrome c = Cytochrome c (UniProt P99999); experiment: as above
[3] = biological target: Cytochrome c oxidase assembly factor 3 homolog, mitochondrial (UniProt Q9Y2R0); experiment: as above
[4] = biological target: Cytoplasmic FMR1-interacting protein 2 (UniProt Q5SQX6); experiment: as above
[5] = biological target: Cytoplasmic dynein 1 heavy chain 1 (UniProt Q9JHU4); experiment: as above
[6] = biological target: Delta-1-pyrroline-5-carboxylate synthase (UniProt P54886); experiment: as above
Prohibitin-2 = Prohibitin-2 (UniProt Q99623); experiment: as above
[7] = biological target: Scaffold attachment factor B1 (UniProt Q15424); experiment: as above
[8] = biological target: Trifunctional enzyme subunit alpha, mitochondrial (UniProt P40939); experiment: as above
[9] = biological target: Dihydrolipoyl dehydrogenase, mitochondrial (UniProt P09622); experiment: as above
[10] = biological target: Malate dehydrogenase, mitochondrial (UniProt P40926); experiment: as above
[11] = biological target: Disintegrin and metalloproteinase domain-containing protein 22 (UniProt Q9R1V6); experiment: as above
[12] = biological target: Disintegrin and metalloproteinase domain-containing protein 23 (UniProt Q9R1V7); experiment: as above
[13] = biological target: DnaJ homolog subfamily A member 1 (UniProt P63037); experiment: as above
[14] = biological target: Vesicle-associated membrane protein 1 (UniProt Q62442); experiment: as above
[15] = biological target: DnaJ homolog subfamily C member 5 (UniProt Q9H3Z4); experiment: as above
[16] = biological target: Dolichyl-diphosphooligosaccharide--protein glycosyltransferase subunit 1 (UniProt P04843); experiment: as above
[17] = biological target: Vesicle-associated membrane protein-associated protein A (UniProt Q9P0L0); experiment: as above
Dynactin subunit 2 = Dynactin subunit 2 (UniProt Q99KJ8); experiment: as above
Dynactin subunit 3 = Dynactin subunit 3 (UniProt Q9Z0Y1); experiment: as above
Dynamin-3 = Dynamin-3 (UniProt Q8BZ98); experiment: as above
[18] = biological target: Dynein light chain 2, cytoplasmic (UniProt Q9D0M5); experiment: as above
Protein piccolo = Protein piccolo (UniProt Q9QYX7); experiment: as above
[19] = biological target: EH domain-containing protein 1 (UniProt Q9WVK4); experiment: as above
[20] = biological target: ER membrane protein complex subunit 2 (UniProt Q9CRD2); experiment: as above
ERO1-like protein alpha = ERO1-like protein alpha (UniProt Q96HE7); experiment: as above
[21] = biological target: Elongation factor 1-alpha 2 (UniProt P62631); experiment: as above
[22] = biological target: Epidermal growth factor receptor substrate 15-like 1 (UniProt Q9UBC2); experiment: as above
Erlin-1 = Erlin-1 (UniProt Q91X78); experiment: as above
[23] = biological target: Eukaryotic translation initiation factor 2 subunit 3, X-linked (UniProt Q9Z0N1); experiment: as above
[24] = biological target: Eukaryotic translation initiation factor 3 subunit B (UniProt Q8JZQ9); experiment: as above
Flotillin-1 = Flotillin-1 (UniProt O75955); experiment: as above
Flotillin-2 = Flotillin-2 (UniProt Q60634); experiment: as above
[25] = biological target: Fragile X messenger ribonucleoprotein 1 (UniProt Q06787); experiment: as above
[26] = biological target: 10 kDa heat shock protein, mitochondrial (UniProt P61604); experiment: cross-linking mass spectrometry
[27] = biological target: Heat shock cognate 71 kDa protein (UniProt P11142); experiment: cross-linking mass spectrometry
[28] = biological target: Heat shock 70 kDa protein 1B (UniProt P0DMV9); experiment: cross-link between two proteins; cross-linking mass spectrometry
Syntaxin-8 = Syntaxin-8 (UniProt Q9UNK0); experiment: cross-linking mass spectrometry
[29] = biological target: Gamma-soluble NSF attachment protein (UniProt Q99747); experiment: cross-link between two proteins; cross-linking mass spectrometry
[30] = biological target: Fructose-bisphosphate aldolase A (UniProt P05064); experiment: as above
[31] = biological target: Gamma-aminobutyric acid receptor subunit beta-1 (UniProt P50571); experiment: as above

Dynactin subunit 2, sequence (Q99KJ8 whole entry): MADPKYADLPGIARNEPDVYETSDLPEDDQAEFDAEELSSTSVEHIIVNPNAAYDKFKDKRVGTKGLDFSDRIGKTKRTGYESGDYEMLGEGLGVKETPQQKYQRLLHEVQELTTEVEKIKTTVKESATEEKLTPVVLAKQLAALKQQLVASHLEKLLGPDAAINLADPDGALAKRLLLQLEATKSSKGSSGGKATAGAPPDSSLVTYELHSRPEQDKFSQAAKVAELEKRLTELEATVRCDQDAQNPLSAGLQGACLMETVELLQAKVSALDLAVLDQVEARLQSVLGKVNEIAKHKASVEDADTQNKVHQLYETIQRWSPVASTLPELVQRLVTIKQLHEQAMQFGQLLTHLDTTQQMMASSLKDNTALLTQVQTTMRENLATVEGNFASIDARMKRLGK
Glutamate dehydrogenase 1, mitochondrial, P00367, sequence (P00367 whole entry): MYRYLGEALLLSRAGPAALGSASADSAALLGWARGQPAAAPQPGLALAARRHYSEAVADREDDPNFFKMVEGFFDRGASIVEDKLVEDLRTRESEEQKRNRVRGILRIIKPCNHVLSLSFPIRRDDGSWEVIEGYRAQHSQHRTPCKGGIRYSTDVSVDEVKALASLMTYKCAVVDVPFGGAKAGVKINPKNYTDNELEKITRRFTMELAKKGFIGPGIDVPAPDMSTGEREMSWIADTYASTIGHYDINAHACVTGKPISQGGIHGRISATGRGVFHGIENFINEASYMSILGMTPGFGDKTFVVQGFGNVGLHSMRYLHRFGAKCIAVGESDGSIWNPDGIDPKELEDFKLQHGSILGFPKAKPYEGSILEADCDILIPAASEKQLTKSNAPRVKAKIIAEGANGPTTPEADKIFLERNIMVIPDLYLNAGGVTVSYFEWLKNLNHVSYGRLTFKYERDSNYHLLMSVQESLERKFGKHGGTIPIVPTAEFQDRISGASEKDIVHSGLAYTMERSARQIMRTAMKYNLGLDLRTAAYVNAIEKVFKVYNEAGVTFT
Disintegrin and metalloproteinase domain-containing protein 22, sequence (Q9R1V6 whole entry, the tested form may be a part): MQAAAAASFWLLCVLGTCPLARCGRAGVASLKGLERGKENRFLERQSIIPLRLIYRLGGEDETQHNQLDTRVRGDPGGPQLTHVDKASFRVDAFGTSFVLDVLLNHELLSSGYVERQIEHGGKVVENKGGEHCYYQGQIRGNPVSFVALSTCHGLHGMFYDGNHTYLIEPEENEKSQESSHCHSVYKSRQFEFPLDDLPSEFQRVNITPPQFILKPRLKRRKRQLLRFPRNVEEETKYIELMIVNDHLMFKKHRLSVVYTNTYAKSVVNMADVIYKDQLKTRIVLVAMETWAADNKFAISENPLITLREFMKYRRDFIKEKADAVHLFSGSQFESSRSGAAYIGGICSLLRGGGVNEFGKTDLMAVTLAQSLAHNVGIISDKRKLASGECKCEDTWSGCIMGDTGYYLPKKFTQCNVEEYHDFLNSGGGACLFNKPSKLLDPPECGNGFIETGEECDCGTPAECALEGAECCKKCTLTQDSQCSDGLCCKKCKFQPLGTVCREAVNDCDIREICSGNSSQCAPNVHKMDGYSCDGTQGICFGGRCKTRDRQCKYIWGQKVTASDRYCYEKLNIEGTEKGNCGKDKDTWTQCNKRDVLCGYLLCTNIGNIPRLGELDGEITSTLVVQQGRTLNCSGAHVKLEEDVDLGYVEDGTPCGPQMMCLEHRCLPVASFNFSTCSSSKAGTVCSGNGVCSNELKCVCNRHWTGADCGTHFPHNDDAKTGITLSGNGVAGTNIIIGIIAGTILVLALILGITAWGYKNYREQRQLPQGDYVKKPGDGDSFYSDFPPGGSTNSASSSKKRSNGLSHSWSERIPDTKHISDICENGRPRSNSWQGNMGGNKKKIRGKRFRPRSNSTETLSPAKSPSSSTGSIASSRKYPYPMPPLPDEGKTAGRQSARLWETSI
Scaffold attachment factor B1, sequence (Q15424 whole entry): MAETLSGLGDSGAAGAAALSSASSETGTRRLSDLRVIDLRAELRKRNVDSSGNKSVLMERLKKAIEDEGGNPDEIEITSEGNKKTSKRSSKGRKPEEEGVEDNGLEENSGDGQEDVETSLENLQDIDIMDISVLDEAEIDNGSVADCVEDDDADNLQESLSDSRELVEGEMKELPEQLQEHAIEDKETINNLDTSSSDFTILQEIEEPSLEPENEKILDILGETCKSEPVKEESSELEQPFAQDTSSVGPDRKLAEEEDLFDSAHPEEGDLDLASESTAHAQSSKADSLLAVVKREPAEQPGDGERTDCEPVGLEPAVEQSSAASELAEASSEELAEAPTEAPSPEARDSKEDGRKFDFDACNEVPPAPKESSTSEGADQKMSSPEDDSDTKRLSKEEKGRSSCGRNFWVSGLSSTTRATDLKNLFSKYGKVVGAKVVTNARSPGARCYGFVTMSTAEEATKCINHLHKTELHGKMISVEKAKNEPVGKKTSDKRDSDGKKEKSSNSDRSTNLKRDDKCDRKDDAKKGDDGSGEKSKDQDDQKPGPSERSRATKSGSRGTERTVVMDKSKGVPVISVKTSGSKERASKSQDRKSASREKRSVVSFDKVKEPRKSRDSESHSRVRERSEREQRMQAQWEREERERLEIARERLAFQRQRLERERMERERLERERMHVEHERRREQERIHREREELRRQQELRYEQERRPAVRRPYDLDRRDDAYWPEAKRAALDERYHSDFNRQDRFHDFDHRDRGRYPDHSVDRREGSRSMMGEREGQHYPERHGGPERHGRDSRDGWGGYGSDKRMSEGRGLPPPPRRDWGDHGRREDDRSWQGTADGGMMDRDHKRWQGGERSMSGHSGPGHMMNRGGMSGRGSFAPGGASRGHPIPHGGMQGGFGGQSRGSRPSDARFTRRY
Complement C1q subcomponent subunit C, sequence (Q02105 whole entry): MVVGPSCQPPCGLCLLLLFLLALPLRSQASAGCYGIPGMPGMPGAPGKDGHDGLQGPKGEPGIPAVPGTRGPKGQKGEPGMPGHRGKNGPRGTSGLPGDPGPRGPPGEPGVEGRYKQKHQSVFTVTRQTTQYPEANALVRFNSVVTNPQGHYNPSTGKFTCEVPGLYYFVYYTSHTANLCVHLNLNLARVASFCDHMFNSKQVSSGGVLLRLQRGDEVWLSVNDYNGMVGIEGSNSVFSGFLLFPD
Dynamin-3, sequence (Q8BZ98 whole entry): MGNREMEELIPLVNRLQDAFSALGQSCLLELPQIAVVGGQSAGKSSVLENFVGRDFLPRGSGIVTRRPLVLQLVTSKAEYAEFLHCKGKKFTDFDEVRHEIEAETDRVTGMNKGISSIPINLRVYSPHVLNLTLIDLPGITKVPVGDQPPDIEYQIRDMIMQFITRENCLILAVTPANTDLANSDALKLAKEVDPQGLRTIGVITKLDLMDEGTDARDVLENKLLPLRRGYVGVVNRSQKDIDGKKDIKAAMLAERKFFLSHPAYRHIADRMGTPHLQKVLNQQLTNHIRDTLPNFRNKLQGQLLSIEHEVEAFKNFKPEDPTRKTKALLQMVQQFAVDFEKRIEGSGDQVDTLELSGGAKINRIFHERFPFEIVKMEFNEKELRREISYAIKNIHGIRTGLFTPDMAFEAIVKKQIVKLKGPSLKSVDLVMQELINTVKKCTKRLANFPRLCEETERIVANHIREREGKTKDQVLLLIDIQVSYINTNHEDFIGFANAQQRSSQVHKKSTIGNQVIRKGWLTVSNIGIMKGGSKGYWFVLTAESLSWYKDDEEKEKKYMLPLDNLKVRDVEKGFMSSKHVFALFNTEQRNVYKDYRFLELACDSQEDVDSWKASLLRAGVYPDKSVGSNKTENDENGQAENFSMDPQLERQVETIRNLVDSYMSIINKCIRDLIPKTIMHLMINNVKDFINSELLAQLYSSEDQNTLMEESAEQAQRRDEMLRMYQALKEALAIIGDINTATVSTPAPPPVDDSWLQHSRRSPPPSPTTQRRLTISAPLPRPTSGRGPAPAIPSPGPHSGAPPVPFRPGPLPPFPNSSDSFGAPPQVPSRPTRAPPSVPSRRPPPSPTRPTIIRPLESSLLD
Flotillin-1, sequence (O75955 whole entry): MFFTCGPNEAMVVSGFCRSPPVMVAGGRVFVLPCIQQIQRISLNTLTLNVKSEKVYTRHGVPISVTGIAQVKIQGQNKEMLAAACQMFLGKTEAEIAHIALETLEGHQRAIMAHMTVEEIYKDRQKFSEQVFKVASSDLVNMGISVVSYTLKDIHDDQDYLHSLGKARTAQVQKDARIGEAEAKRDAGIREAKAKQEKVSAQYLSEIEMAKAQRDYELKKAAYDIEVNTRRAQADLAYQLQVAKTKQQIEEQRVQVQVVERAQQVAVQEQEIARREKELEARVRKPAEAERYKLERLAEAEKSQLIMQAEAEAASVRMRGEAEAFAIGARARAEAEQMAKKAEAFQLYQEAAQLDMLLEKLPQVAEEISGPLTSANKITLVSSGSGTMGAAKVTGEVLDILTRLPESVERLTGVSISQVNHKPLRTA
Syntaxin-8, sequence (Q9UNK0 whole entry): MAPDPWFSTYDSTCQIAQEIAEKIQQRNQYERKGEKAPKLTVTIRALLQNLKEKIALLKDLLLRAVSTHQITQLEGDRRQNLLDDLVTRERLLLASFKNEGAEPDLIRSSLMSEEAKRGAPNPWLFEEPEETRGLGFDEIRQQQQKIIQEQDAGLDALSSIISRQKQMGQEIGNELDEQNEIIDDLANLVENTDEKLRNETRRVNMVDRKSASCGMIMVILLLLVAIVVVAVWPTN
Cell cycle control protein 50A, sequence (Q8VEK0 whole entry): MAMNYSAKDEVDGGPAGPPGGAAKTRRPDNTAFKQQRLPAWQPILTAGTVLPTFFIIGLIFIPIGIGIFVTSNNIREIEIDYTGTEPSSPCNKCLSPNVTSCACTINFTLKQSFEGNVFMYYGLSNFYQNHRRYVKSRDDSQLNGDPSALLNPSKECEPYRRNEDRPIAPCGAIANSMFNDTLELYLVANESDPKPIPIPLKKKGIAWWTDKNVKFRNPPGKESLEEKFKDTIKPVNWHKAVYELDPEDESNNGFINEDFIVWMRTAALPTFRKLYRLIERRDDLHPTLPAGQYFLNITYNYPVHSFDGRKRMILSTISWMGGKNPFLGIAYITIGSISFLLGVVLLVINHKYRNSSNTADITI

Substance: Cell adhesion molecule 2, Q8BLQ9
- listed as a hit (Cell adhesion molecule 3): yes

Substance: Phospholipid-transporting ATPase IA, P70704
- listed as a hit [1]: yes

Substance: Clathrin light chain A, O08585
- listed as a hit (Clathrin heavy chain 1): yes

Substance: Clathrin heavy chain 1, Q68FD5
- listed as a hit (Clathrin light chain B): yes

Substance: WD repeat-containing protein 1, O75083
- listed as a hit (Cofilin-1): yes

Substance: Complement C1q subcomponent subunit A, P98086
- listed as a hit [2]: yes

Substance: Holocytochrome c-type synthase, P53701
- listed as a hit (Cytochrome c): yes

Substance: COX assembly mitochondrial protein homolog, Q7Z7K0
- listed as a hit [3]: yes

Substance: Nck-associated protein 1, P28660
- listed as a hit [4]: yes

Substance: Cytoplasmic dynein 1 light intermediate chain 2, Q6PDL0
- listed as a hit [5]: yes

Substance: Cytoplasmic dynein 1 light intermediate chain 1, Q8R1Q8
- listed as a hit [5]: yes

Substance: 60 kDa heat shock protein, mitochondrial, P10809
- listed as a hit [6]: yes
- listed as a hit (Prohibitin-2): yes
- listed as a hit [7]: yes
- listed as a hit [8]: yes

Substance: Glutamate dehydrogenase 1, mitochondrial, P00367
- listed as a hit [9]: yes
- listed as a hit [10]: yes

Substance: Contactin-2, Q61330
- listed as a hit [11]: yes

Substance: Leucine-rich glioma-inactivated protein 1, Q9JIA1
- listed as a hit [11]: yes
- listed as a hit [12]: yes

Substance: DnaJ homolog subfamily C member 5, P60904
- listed as a hit [13]: yes
- listed as a hit [14]: yes

Substance: DnaJ homolog subfamily A member 1, P31689
- listed as a hit [15]: yes

Substance: Membrane-associated progesterone receptor component 2, O15173
- listed as a hit [16]: yes
- listed as a hit [17]: yes

Substance: Dynactin subunit 1, O08788
- listed as a hit (Dynactin subunit 2): yes

Substance: Beta-centractin, Q8R5C5
- listed as a hit (Dynactin subunit 2): yes

Substance: Dynactin subunit 2, Q99KJ8
- listed as a hit (Dynactin subunit 3): yes

Substance: Dynamin-1, P39053
- listed as a hit (Dynamin-3): yes

Substance: Protein bassoon, O88737
- listed as a hit [18]: yes
- listed as a hit (Protein piccolo): yes

Substance: EH domain-containing protein 3, Q9QXY6
- listed as a hit [19]: yes

Substance: ER membrane protein complex subunit 8, O70378
- listed as a hit [20]: yes

Substance: Thioredoxin domain-containing protein 5, Q8NBS9
- listed as a hit (ERO1-like protein alpha): yes

Substance: Elongation factor 1-alpha 1, P10126
- listed as a hit [21]: yes

Substance: Intersectin-2, Q9NZM3
- listed as a hit [22]: yes

Substance: Erlin-2, Q8BFZ9
- listed as a hit (Erlin-1): yes

Substance: Eukaryotic translation initiation factor 2 subunit 1, Q6ZWX6
- listed as a hit [23]: yes

Substance: Eukaryotic translation initiation factor 3 subunit A, P23116
- listed as a hit [24]: yes

Substance: Syntaxin-7, O15400
- listed as a hit (Flotillin-1): yes

Substance: Flotillin-1, O08917
- listed as a hit (Flotillin-2): yes

Substance: RNA-binding protein FXR1, P51114
- listed as a hit [25]: yes

Substance: Peptidyl-prolyl cis-trans isomerase F, mitochondrial, P30405
- listed as a hit [26]: yes

Substance: BAG family molecular chaperone regulator 2, O95816
- listed as a hit [27]: yes
- listed as a hit [28]: yes

Substance: Alpha-soluble NSF attachment protein, P54920
- listed as a hit (Syntaxin-8): yes
- listed as a hit [29]: yes

Substance: Fructose-bisphosphate aldolase C, P05063
- listed as a hit [30]: yes

Substance: Gamma-aminobutyric acid receptor subunit gamma-2, P22723
- listed as a hit [31]: yes
